Source: PubChem BioAssay AID1851 (National Center for Advancing Translational Sciences (NCATS), 2009)
The whole screen tested about 16,000 compounds, of which about 4,000 (25%) were called active. Inconclusive results (about 26%) are left out. Calls follow the shape of the dose curve; as a rule, active = well fitted curve in the direction sought with a large enough effect; inconclusive = small, poorly fitted or top-dose-only effect, or effect the other way; inactive = no such curve, though single readings can be large or run the other way. A selection follows.

target: Cytochrome P450 2C9 (Homo sapiens) (UniProt P11712); test: Cytochrome panel assay with activity outcomes; conditions: recombinant CYP, pro-luciferin dealkylation, luminescence, p450-cyp2c9; series mostly up to 57.1 µM; activity, negative = inhibition: at the top concentration
% is scaled to controls: 0 for no effect and ±100 for the full control effect.

Cytochrome P450 2C9 (Homo sapiens), sequence (P11712 whole entry, looked up): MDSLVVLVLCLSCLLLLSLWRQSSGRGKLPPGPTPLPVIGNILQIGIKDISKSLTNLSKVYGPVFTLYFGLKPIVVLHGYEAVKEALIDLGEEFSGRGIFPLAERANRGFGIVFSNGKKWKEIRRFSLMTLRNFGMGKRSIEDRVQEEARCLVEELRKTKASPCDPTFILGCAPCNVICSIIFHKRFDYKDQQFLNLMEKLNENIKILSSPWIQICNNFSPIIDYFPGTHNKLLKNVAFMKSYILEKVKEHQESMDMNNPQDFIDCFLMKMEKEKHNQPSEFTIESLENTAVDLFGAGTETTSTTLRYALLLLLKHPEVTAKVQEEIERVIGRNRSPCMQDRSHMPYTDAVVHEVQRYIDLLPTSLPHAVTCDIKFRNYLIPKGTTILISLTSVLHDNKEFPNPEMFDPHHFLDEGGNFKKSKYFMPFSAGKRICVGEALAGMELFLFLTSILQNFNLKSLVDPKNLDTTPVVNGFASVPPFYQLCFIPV

Structure (SMILES)	AC50	activity, negative = inhibition
CCOC(=O)c1cnc(-c2ccccc2)nc1Oc1ccccc1	6.31 µM (active)	
C[C@@H]1CN(CCCn2c3ccccc3c3ccccc32)C[C@H](C)N1	12.6 µM (active)	
CC(=O)OC[C@@H]1O[C@@H](O/N=C2/C[C@@H](O)[C@@H](O)[C@@H]3[C@@H]4C(=O)N([C@@H](C)c5ccccc5)C(=O)[C@H]4CC[C@H]23)[C@H](OC(C)=O)[C@H](OC(C)=O)[C@@H]1OC(C)=O		10.5% [at 11.4 µM] (inactive)
CNC(=O)[C@@H]1O[C@@H](n2cnc3c(NCc4ccc(N)cc4)ncnc32)[C@@H](O)[C@H]1O		6.6% (inactive)
CC1(C)CC(=O)C(CCC(=O)c2ccccc2)C(C)(C)N1 (stereo unspecified)		-16.3% (inactive)
O=C(NCCc1ccc(Cl)cc1)C1CCN(S(=O)(=O)N2CCC3(CC2)OCCO3)CC1	7.08 µM (active)	
Cc1cnc2cc(Cl)ccc2c1SCC(=O)O		3.69% [at 11.4 µM] (inactive)
Cn1ncc(Cl)c1C(=O)Nc1cccnc1		-33.2% (inactive)
O=C(O)c1ccc(C(=O)c2ccccc2C(=O)O)cc1C(=O)O		-6.86% [at 11.4 µM] (inactive)
CSc1nsc(/C=C/Nc2ccc(Cl)cc2)c1C#N	2.24 µM (active)	
CCOC(=O)c1c(-c2cccc(C)c2)csc1NC(=O)c1c(-c2ccccc2)noc1C		-23% (inactive)
Cc1cc(C)c(NC(=O)C[C@H](CC(=O)O)c2cccc3ccccc23)c(C(=O)N2CCC3(CCCC3)CC2)c1		-2.73% (inactive)
CCOC(=O)C1CCN(C(=O)C2CCN(S(=O)(=O)N3CCCC3)CC2)CC1		-26.3% (inactive)
COc1ccccc1C1CC(c2c(-c3ccccc3)c3cc(Cl)ccc3[nH]c2=O)=NN1S(C)(=O)=O (stereo unspecified)	2.82 µM (active)	
Cc1cc2c(cc1C)NC(c1nc3ccccc3[nH]1)C1=C(CC(C)(C)CC1=O)N2 (stereo unspecified)		-6.82% (inactive)
Cc1ccc(NC(=O)CCC(=O)NNS(=O)(=O)c2ccccc2)c(C)c1		-21.5% (inactive)
CCOC(=O)c1[nH]c(C)c(/C(O)=C2\C(=O)C(=O)N(CCN3CCOCC3)C2c2cccs2)c1C (stereo unspecified)		-25.1% (inactive)
CC(C(=O)Nc1ccccc1Sc1ccccc1)N(c1ccccc1)S(C)(=O)=O (stereo unspecified)	4.47 µM (active)	
Cn1c(CN2CCCCC2)nc2cc(NC(=O)c3ccc(Cl)cc3)ccc21		-28.1% (inactive)
c1csc(CNc2ncnc3ccc(-c4ccoc4)cc23)c1		0.0121% [at 2.29 µM] (inactive)
CO[C@H]1C=CO[C@]2(C)Oc3c(C)c(O)c4c(O)c(c5c(c4c3C2=O)NC2(CCN(CC(C)C)CC2)N=5)=NC(=O)C(C)=CC=C[C@@H](C)[C@@H](O)[C@@H](C)[C@@H](O)[C@@H](C)[C@@H](OC(C)=O)[C@@H]1C		5.75% [at 25.6 µM] (inactive)
CCOCCCN1CC(C(=O)NCCc2ccc(C)cc2)CC1=O (stereo unspecified)	8.91 µM (active)	
Cc1ccc(NC(=S)N2CCN(CCN3C(=O)c4cccc5cccc(c45)C3=O)CC2)cc1	6.31 µM (active)	

Structure (SMILES)	AC50	activity, negative = inhibition
c1ncc(-c2ccoc2)c(NC2CC2)n1		5.65% [at 2.29 µM] (inactive)
CN(C)c1ncc2nc(-c3cc(F)cc(F)c3)c(=O)n(CCc3ccccc3)c2n1		7.62% (inactive)
CCNc1ncc2nc(-c3ccc(F)cc3)c(=O)n(CCOC)c2n1		-4.26% (inactive)
COc1ccc([C@@H]2CC(=O)c3c(O)cc(O[C@H]4O[C@@H](CO[C@H]5O[C@@H](C)[C@@H](O)[C@@H](O)[C@@H]5O)[C@@H](O)[C@@H](O)[C@@H]4O)cc3O2)cc1O		9.98% [at 25.6 µM] (inactive)
CC(=O)N1CCC2(CC1)CN(C(c1ccccc1)c1ccccc1)C2		3.24% (inactive)
CCCCN(C)S(=O)(=O)c1ccc(C(=O)Nc2nnc(CSC)o2)cc1	0.794 µM (active)	
Nc1ccn([C@H]2O[C@H](CO)[C@@H]3[O][Sn]([c]4ccccc4)([c]4ccccc4)[O][C@H]32)c(=O)n1		24.8% [at 11.4 µM] (inactive)
Cc1cc(NC(=O)COc2ccc(Cl)cc2Cl)n(-c2ccccc2)n1	2.51 µM (active)	
Nc1nc(SCc2ccccc2Cl)cc(C(=O)O)n1		0.0938% [at 11.4 µM] (inactive)
Cc1cccc[n+]1CC(=O)Nc1ccc([N+](=O)[O-])cc1Cl		18% (inactive)
Cc1ccc2nc(SCc3nnc(-c4ccccc4[N+](=O)[O-])o3)c(C#N)cc2c1	0.794 µM (active)	
FC(F)(F)c1cc(CN2CCC3(CCNCC3)CC2)cc(C(F)(F)F)c1		9.64% (inactive)
Clc1ccccc1NN(Cc1ccncc1)c1ccccc1Cl	1.58 µM (active)	
COc1cc(CNCc2ccccn2)ccc1OCc1ccc(Cl)cc1Cl		-15.6% (inactive)
O=c1ccc(-c2ccccc2)n[nH]1		6.17% [at 11.4 µM] (inactive)
CCn1c2ccccc2c2nnc(NCCCO)nc21		5.48% [at 11.4 µM] (inactive)
O=C1[C@H]2[C@H]3[C@H](O)[C@H](O)C/C(=N/OCc4ccccc4)[C@@H]3CC[C@@H]2C(=O)N1C[C@@H]1CCCO1		7.38% [at 11.4 µM] (inactive)
O=C(c1cnccn1)N1CCC[C@@]2(CCN(Cc3ccncc3)C2)C1	10 µM (active)	
COc1ccccc1-c1cncnc1NCc1cccc(C)c1		-10.6% [at 2.29 µM] (inactive)
COc1ccc(/C(C)=N/NC(=O)c2ccc(N(C)C)cc2)cc1		-59.1% (inactive)
N#CCCn1c(=O)c(CCc2ccccc2)nc2cnc(Oc3ccccc3)nc21	7.94 µM (active)	
O=C(NCc1n[nH]c(=S)n1-c1cccc(Cl)c1)c1ccc(S(=O)(=O)N2CCCC2)cc1	17.8 µM (active)	
Cc1cc(C(=O)OC2CCOC2=O)c2ccccc2n1 (stereo unspecified)		0.804% (inactive)

Structure (SMILES)	AC50	activity, negative = inhibition
Cc1cc(SCC(=O)c2ccccc2)nc(SCC(=O)c2ccccc2)n1	0.891 µM (active)	
CN1CCN(c2nc(-c3cccnc3)nc3ccccc23)CC1		16.9% [at 2.29 µM] (inactive)
CCOC(=O)CCCN		4.7% [at 11.4 µM] (inactive)
CCCn1nc(Oc2nc(NCC)nc(NC(C)C)n2)ccc1=O		-18.8% (inactive)
CCOC(=O)c1[nH]c(COC(=O)CCOc2ccccc2OC)c(C(=O)OCC)c1C	4.47 µM (active)	
Cc1nc2cnc(N(C)C)nc2n(Cc2cccs2)c1=O		-0.28% (inactive)
c1ccc(-c2nnn(CCN3CCCCC3)n2)cc1		3.45% [at 11.4 µM] (inactive)
CCOC(=O)CSc1nnc(CNC(=O)c2ccc(OC)cc2)n1C1CCCCC1		-9.65% (inactive)
CC(=O)N1CCC2(CC1)CN(c1ccccc1)C2		-15% (inactive)
COC(=O)[C@@]1(Cc2ccc(F)cc2)[C@H]2c3cc(C(=O)N(C)C)n(Cc4ccc(Cl)c(C(F)(F)F)c4)c3C[C@H]2CN1C(=O)c1ccccc1	3.98 µM (active)	
O=C(NCC1CCCO1)C(c1cccnc1)N(C(=O)Cc1cccs1)c1cccnc1 (stereo unspecified)		1.15% (inactive)
O=C(Nc1cccc2nsnc12)c1ccc(-c2cccc(Cl)c2)o1		-23.8% (inactive)
CN(C)c1ccc(N=Cc2nc(-c3ccccc3)oc2O)cc1	7.08 µM (active)	
CC[C@@H]1CN2CCc3cc(OC)c(OC)cc3[C@H]2C[C@@H]1C[C@@H]1NCCc2cc(OC)c(OC)cc21		8.9% (inactive)
COCCNc1ccnc(-c2ccccc2C)n1		-5% [at 2.29 µM] (inactive)
COc1ccccc1CN1CCC2(CC1)CCN(S(C)(=O)=O)CC2		-4% (inactive)
Cn1cc(-c2nc3cnc(N4CCNCC4)nc3n(C)c2=O)c2ccccc21	7.94 µM (active)	
CC1(C)[C@@H]2CC[C@]1(CC(=O)O)[C@H](Cl)C2		4.29% [at 11.4 µM] (inactive)
CCCCCCCCCn1cc(C(C)=O)c(=O)[nH]c1=O		3.97% (inactive)
CCN(CC)c1ccc2cc(C(C)=O)c(=O)oc2c1		15.9% (inactive)
CN1C2C=C(N(CCc3c[nH]c4ccccc34)C(=O)c3ccc(Cl)cc3)CC1CC2 (stereo unspecified)	1.78 µM (active)	
O=C(Nc1nnc(C2CC2)s1)c1ccncc1	8.91 µM (active)	
CCN1CCN(c2nc(C)c3c(n2)CCCC3=O)CC1		11.9% (inactive)

Structure (SMILES)	AC50	activity, negative = inhibition
CCCC(C(=O)OCCN(CC)CC)(c1ccccc1)c1ccccc1		-47.9% [at 25.6 µM] (inactive)
CCN1C(=O)/C(=C2\SC(=S)N(CCCOC)C2=O)c2ccccc21	0.794 µM (active)	
COc1ccccc1CCn1c(=O)c(-c2ccc(Cl)cc2)nc2cncnc21	3.98 µM (active)	
O=C(COc1ccccc1Cl)Nc1cc(Cl)ccc1Oc1ccccc1	2.51 µM (active)	
CC(C)CN1CCC2(CC1)CCN(C(=O)c1cccn1C)CC2		28.9% (inactive)
CC(=O)NCCNc1nc(-c2ccccc2Cl)nc2ccccc12		15.4% [at 2.29 µM] (inactive)
C[N+]1(CC(=O)OCCCc2ccccc2)CCOCC1		-7.29% (inactive)
COc1ccccc1-c1nc(NCc2cccs2)c2ccccc2n1		7.82% [at 2.29 µM] (inactive)
CC(C)(C)C1CCC(OCC(O)CN2CCN(c3ccccc3)CC2)CC1 (stereo unspecified)		-17.4% (inactive)
N[C@@H](Cc1[nH]nc2ccccc12)C(=O)O		7.77% [at 11.4 µM] (inactive)
CCCC[C@H]1C[C@@H]1[C@@H]1N(P(=O)(c2ccccc2)c2ccccc2)C[C@@](O)(c2ccccc2)CC12CC2		-27.2% (inactive)
O=c1c(CCc2ccccc2)nc2cnc(Oc3cccc(Cl)c3)nc2n1C[C@H]1CCCO1	6.31 µM (active)	
CCc1ccc(C(=O)COC(=O)C(Cc2ccccc2)NC(=O)C2CCC(C)CC2)cc1 (stereo unspecified)		-22.4% (inactive)
COc1cccc(-c2cncnc2NCc2cnc(C)cn2)c1		4.41% [at 2.29 µM] (inactive)
CC(=O)Nc1ccc(NC(=O)CC2Nc3cccc4cccc(c34)NC2=O)cc1 (stereo unspecified)	5.01 µM (active)	
CC(C)n1nnnc1-c1cc(Cl)cc(Cl)c1		-15.1% (inactive)
CN(C(=O)COc1cccc(Br)c1)C1CCS(=O)(=O)C1 (stereo unspecified)		-30.3% (inactive)
Cc1c(Cl)cccc1Nc1ccccc1C(=O)O	3.16 µM (active)	
O=c1[nH]c(=O)c2nc3ccccc3nc2[nH]1		15.1% (inactive)
Cc1noc(NC(=O)Nc2ccccc2F)c1C#N		-5.47% [at 11.4 µM] (inactive)
COc1ccc(-c2nc(N)c3ncn([C@H]4O[C@@H](CO)[C@@H](O)[C@@H]4O)c3n2)cc1		8.82% [at 11.4 µM] (inactive)
CCCN(CC1CC1)c1nc(C)nc(Nc2c(Cl)cc(Cl)cc2Cl)c1Cl		-24.6% (inactive)
